Compounds without any hit were thinned out: in the full panel of roughly 83,000, 20% have a hit.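 48-hour exposure, single concentration, 96-well plates; percent growth endpoint where 0 means no net growth. Active: below 10.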 Activity calls are given as the source filed them.

15 molecules from PubChem BioAssay (NCI) can be followed below.

The experiment has as its system SNB-75 CNS. As to the kind of experiment: NCI-60 one-dose screen, 48 h (100 = growth as untreated, 0 = no growth, -100 = all killed). The following applies: 10 µM unless noted.
Turning to `NS(=O)(=O)c1ccc(-n2nc(-c3ccc(Cl)cc3)ccc2=O)cc1`, the growth was 86% (inactive).

Turning to `Nc1nc(Cl)cc(NCCCCNc2cc(Cl)nc(N)n2)n1`, the growth was 108% (inactive). Then `Fc1ccc(/C=N/n2c(-c3cc(Cl)cc(Cl)c3Cl)nn(CNc3ccc(Cl)nn3)c2=S)cc1`, with 99.4% (inactive). For the molecule `COc1cc(-c2nc3ccccc3s2)ccc1OCc1nc2n(n1)S(=O)(=O)c1ccccc1N2C`, the growth is 41% (inactive). As for `Cc1c(Cl)ccc2c(C(=O)Cl)cc(-c3ccccc3)nc12`, the growth was 97.4% (inactive). In the case of `CN1CCN(Cn2nc(-c3cc(Cl)cc(Cl)c3Cl)n(/N=C/c3ccc(Cl)cc3)c2=S)CC1`, the growth is 107% (inactive). Then `COc1cc2nc(C(=O)N3CCCCC3)cc(Nc3ccccc3)c2cc1OC`, with 97.5% (inactive); and `COc1ccccc1N1CCN(CC(O)COc2c(Br)c(Br)c(Br)c3c2OC(C)(C)C3)CC1` (stereo not given), with 71% (inactive).

Take `COc1cc(Cn2cc3c(c2)-c2onc(CO)c2CC3)cc(OC)c1OC`: the growth is 82% (inactive). On to `CN1CCN(C(=O)/C=C/c2ccc([N+](=O)[O-])o2)CC1`, for which the growth was 95.2% (inactive).

Consider `CC(C)C1(C(C)C)NC(=O)NC1=O`, for which the growth is 94.5% (inactive). For `COc1cc(/C=C/C(=O)c2c(C)n([O-])c3cc(C)c(C)cc3[n+]2=O)cc(OC)c1OC`, the growth was 50.5% (inactive). As for `COc1cc(/C=C\c2cc(/C=C\c3ccc(O)c(OC)c3)n(C(=O)CNc3ccccc3OC)n2)ccc1O`, the figure is 61.6% (inactive); as for `OCc1cn(-c2ccc(Cl)cc2)nc1-c1ccc(O)cc1`, 83.3% (inactive); as for `CCc1c2cc(Cl)ccc2n2cc(Cc3ccccc3)[nH]c(=O)c12`, 96.9% (inactive).
